Test results as given in PubChem BioAssay AID1159580 (chemical genetic matrix, 2015).
In all, about 5,500 compounds went through this assay and about 2,000 (36%) were called active. About 18% were inconclusive and are not listed. No stated cut-off is given here; in the data, active means normalized growth mostly below about 0.91 (no sharp cut-off); inconclusive means no clear call, values can overlap the other calls; inactive means mostly above about 0.92. Some of the results follow.

Experiment: chemical genetic growth profiling, strain panel (AID 1159580);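 further: tested at 20 µM; growth read once vehicle control cultures reached saturation at 30 °C; 1 = growth at the plate median or of vehicle wells; lower values mean less growth of the strain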
Conditions: growth OD
[1] = S. cerevisiae deletion strains, locus YDL101C, strain DUN1, active compounds read low
[2] = S. cerevisiae deletion strains, locus YHR030C, strain SLT2, active compounds read low
[3] = S. cerevisiae deletion strains, locus YHR079C, strain IRE1, active compounds read low
[4] = S. cerevisiae deletion strains, locus YJL095W, strain BCK1, active compounds read low
[5] = S. cerevisiae deletion strains, locus YJR066W, strain TOR1, active compounds read low
[6] = S. cerevisiae deletion strains, locus YLR113W, strain HOG1, active compounds read low
[7] = S. cerevisiae deletion strains, locus YNL183C, strain NPR1, active compounds read low
[8] = S. cerevisiae deletion strains, locus YOR231W, strain MKK1, active compounds read low
[9] = S. cerevisiae deletion strains, locus YPL256C, strain CLN2, active compounds read low
[10] = S. cerevisiae deletion strains, locus YDR150W, strain NUM1, active compounds read low
[11] = S. cerevisiae deletion strains, locus YMR307W, strain GAS1, active compounds read low
[12] = S. cerevisiae deletion strains, locus YNL153C, strain GIM3, active compounds read low
[13] = S. cerevisiae deletion strains, locus YNL322C, strain KRE1, active compounds read low
[14] = S. cerevisiae deletion strains, locus YPL241C, strain CIN2, active compounds read low

Measured: normalized growth

O=C1C(Cl)=C(Oc2cc(Cl)c(Cl)cc2Cl)C(=O)c2ccccc21
inactive: S. cerevisiae deletion strains, locus YDL017W, strain CDC7, active compounds read low 0.912 | S. cerevisiae deletion strains, locus YDL028C, strain MPS1, active compounds read low 0.936 | S. cerevisiae deletion strains, locus YFL009W, strain cdc4, active compounds read low 0.922 | S. cerevisiae deletion strains, locus YFR003C, strain YPI1, active compounds read low 0.941 | S. cerevisiae deletion strains, locus YIL147C, strain SLN1, active compounds read low 0.938 | S. cerevisiae deletion strains, locus YJR016C, strain ILV3, active compounds read low 0.917 | S. cerevisiae deletion strains, locus YNL006W, strain LST8, active compounds read low 0.95 | S. cerevisiae deletion strains, locus YOR329C, strain SCD5, active compounds read low 0.94 | S. cerevisiae deletion strains, locus YPR111W, strain DBF20, active compounds read low 0.897
active: S. cerevisiae deletion strains, locus YAR019C, strain CDC15, active compounds read low 0.215 | S. cerevisiae deletion strains, locus YBR136W, strain MEC1, active compounds read low 0.516 | [1] 0.524 | S. cerevisiae deletion strains, locus YDL132W, strain cdc53, active compounds read low 0.41 | S. cerevisiae deletion strains, locus YDL214C, strain PRR2, active compounds read low 0.114 | S. cerevisiae deletion strains, locus YDR052C, strain DBF4, active compounds read low 0.546 | S. cerevisiae deletion strains, locus YDR054C, strain cdc34, active compounds read low 0.133 | S. cerevisiae deletion strains, locus YDR477W, strain SNF1, active compounds read low 0.125 | S. cerevisiae deletion strains, locus YER123W, strain YCK3, active compounds read low 0.122 | S. cerevisiae deletion strains, locus YER133W, strain GLC7, active compounds read low 0.126 | S. cerevisiae deletion strains, locus YFL029C, strain CAK1, active compounds read low 0.236 | S. cerevisiae deletion strains, locus YFR019W, strain FAB1, active compounds read low 0.104 | S. cerevisiae deletion strains, locus YFR028C, strain CDC14, active compounds read low 0.149 | S. cerevisiae deletion strains, locus YGR040W, strain KSS1, active compounds read low 0.14 | S. cerevisiae deletion strains, locus YGR052W, strain FMP48, active compounds read low 0.126 | S. cerevisiae deletion strains, locus YGR092W, strain DBF2, active compounds read low 0.352 | [2] 0.122 | [3] 0.333 | S. cerevisiae deletion strains, locus YHR082C, strain KSP1, active compounds read low 0.148 | S. cerevisiae deletion strains, locus YHR205W, strain SCH9, active compounds read low 0.125 | [4] 0.114 | S. cerevisiae deletion strains, locus YJL128C, strain PBS2, active compounds read low 0.11 | S. cerevisiae deletion strains, locus YJL157C, strain FAR1, active compounds read low 0.303 | S. cerevisiae deletion strains, locus YJR066W, strain TOR1 (second series), active compounds read low 0.119 | [5] 0.12 | S. cerevisiae deletion strains, locus YKL048C, strain ELM1, active compounds read low 0.658 | S. cerevisiae deletion strains, locus YKL067W, strain YNK1, active compounds read low 0.32 | S. cerevisiae deletion strains, locus YKL101W, strain HSL1, active compounds read low 0.38 | S. cerevisiae deletion strains, locus YKL193C, strain SDS22, active compounds read low 0.174 | S. cerevisiae deletion strains, locus YKL203C, strain TOR2, active compounds read low 0.13 | [6] 0.171 | S. cerevisiae deletion strains, locus YLR133W, strain CKI1, active compounds read low 0.294 | S. cerevisiae deletion strains, locus YLR403W, strain SFP1, active compounds read low 0.197 | S. cerevisiae deletion strains, locus YML070W, strain DAK1, active compounds read low 0.105 | S. cerevisiae deletion strains, locus YMR001C, strain CDC5, active compounds read low 0.11 | S. cerevisiae deletion strains, locus YMR205C, strain PFK2 (second series), active compounds read low 0.538 | S. cerevisiae deletion strains, locus YMR277W, strain FCP1, active compounds read low 0.117 | S. cerevisiae deletion strains, locus YNL020C, strain ARK1, active compounds read low 0.555 | [7] 0.128 | S. cerevisiae deletion strains, locus YNL207W, strain RIO2, active compounds read low 0.537 | S. cerevisiae deletion strains, locus YNL222W, strain SSU72, active compounds read low 0.522 | S. cerevisiae deletion strains, locus YNL307C, strain MCK1 (second series), active compounds read low 0.246 | S. cerevisiae deletion strains, locus YOL078W, strain AVO1, active compounds read low 0.161 | S. cerevisiae deletion strains, locus YOL136C, strain PFK27, active compounds read low 0.11 | S. cerevisiae deletion strains, locus YOR061W, strain CKA2, active compounds read low 0.519 | S. cerevisiae deletion strains, locus YOR119C, strain RIO1, active compounds read low 0.118 | [8] 0.294 | S. cerevisiae deletion strains, locus YPL031C, strain PHO85, active compounds read low 0.225 | S. cerevisiae deletion strains, locus YPL153C, strain RAD53, active compounds read low 0.318 | S. cerevisiae deletion strains, locus YPL204W, strain HRR25, active compounds read low 0.327 | S. cerevisiae deletion strains, locus YPL209C, strain IPL1, active compounds read low 0.581 | [9] 0.183 | S. cerevisiae deletion strains, locus YPR025C, strain CCL1, active compounds read low 0.543 | S. cerevisiae deletion strains, strain TSCII, active compounds read low 0.345

O=C1CC(Nc2ccccc2)C=C1Nc1ccccc1 (centres undefined)
inactive: S. cerevisiae deletion strains, locus YAL013W, strain DEP1, active compounds read low 1.01 | S. cerevisiae deletion strains, locus YBR229C, strain ROT2, active compounds read low 1.03 | S. cerevisiae deletion strains, locus YCL061C, strain MRC1, active compounds read low 1.01 | [1] 1.01 | S. cerevisiae deletion strains, locus YDL134C, strain PPH21, active compounds read low 1.02 | [10] 1.02 | S. cerevisiae deletion strains, locus YEL061C, strain CIN8, active compounds read low 1.01 | S. cerevisiae deletion strains, locus YGR078C, strain PAC10, active compounds read low 1.01 | [2] 1.01 | S. cerevisiae deletion strains, locus YHR087W, strain rtc3, active compounds read low 1.02 | S. cerevisiae deletion strains, locus YJR043C, strain POL32, active compounds read low 1.01 | S. cerevisiae deletion strains, locus YJR075W, strain HOC1, active compounds read low 1.03 | S. cerevisiae deletion strains, locus YKL190W, strain CNB1, active compounds read low 1.02 | S. cerevisiae deletion strains, locus YLR039C, strain RIC1, active compounds read low 0.977 | S. cerevisiae deletion strains, locus YLR058C, strain SHM2 (second series), active compounds read low 1.03 | S. cerevisiae deletion strains, locus YLR085C, strain ARP6, active compounds read low 0.968 | S. cerevisiae deletion strains, locus YLR262C, strain YPT6, active compounds read low 1.02 | S. cerevisiae deletion strains, locus YML094W, strain GIM5, active compounds read low 1.01 | S. cerevisiae deletion strains, locus YMR219W, strain ESC1, active compounds read low 1.03 | S. cerevisiae deletion strains, locus YMR263W, strain SAP30, active compounds read low 1 | [11] 1.02 | [12] 1 | S. cerevisiae deletion strains, locus YNL298W, strain CLA4 (second series), active compounds read low 0.979 | [13] 1.01 | S. cerevisiae deletion strains, locus YNR030W, strain Alg12, active compounds read low 1.01 | S. cerevisiae deletion strains, locus YPL055C, strain LGE1, active compounds read low 1.09 | [14] 0.998 | S. cerevisiae deletion strains, locus YPR135W, strain CTF4, active compounds read low 0.966 | S. cerevisiae strains, strain wild type, active compounds read low 1.02

NC(=O)OCC(COC(N)=O)c1ccccc1
inactive: S. cerevisiae deletion strains, locus YAL040C, strain CLN3, active compounds read low 1.03 | S. cerevisiae deletion strains, locus YCL061C, strain MRC1 (second series), active compounds read low 1.01 | [10] 1 | S. cerevisiae deletion strains, locus YDR363W, strain ESC2, active compounds read low 1 | S. cerevisiae deletion strains, locus YER002W, strain NOP16, active compounds read low 0.999 | S. cerevisiae deletion strains, locus YGR229C, strain SMI1, active compounds read low 0.991 | [2] 0.975 | [3] 0.991 | [4] 0.959 | [5] 0.932 | [6] 0.99 | [11] 0.985 | [12] 1.04 | S. cerevisiae deletion strains, locus YNL175C, strain NOP13, active compounds read low 0.999 | [7] 0.945 | S. cerevisiae deletion strains, locus YNL197C, strain WHI3, active compounds read low 1 | S. cerevisiae deletion strains, locus YNL224C, strain SQS1, active compounds read low 1.03 | [13] 1.02 | S. cerevisiae deletion strains, locus YOR083W, strain WHI5 (second series), active compounds read low 1.02 | [8] 0.976 | [14] 1.01 | [9] 0.976
